The values below come from the supplement of paper PMC8728848.

This is one part of a sample in which the strongest signals are shown more often than they occur.

Common to all, as to assay: glycan array binding signal (z-score within array); higher = stronger binding
What all share (settings): glycan notation: IUPAC condensed, linker removed

In one test the target is GalNAc(a1-3)GalNAc. The gist of the method: (§1)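 The Consortium for Functional Glycomics database supplied 3228 glycan arrays, of which those lacking an available protein sequence were dropped. The binding signal, a within-array Z-score, was averaged across arrays of the same protein sequence and across linkers. Negative scores can be read as non-binding.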
The target of test [1] is GalNAc(b1-4)GlcNAc(b1-2)Man(a1-3)[GalNAc(b1-4)GlcNAc(b1-2)Man(a1-6)]Man(b1-4)GlcNAc(b1-4)GlcNAc. The gist of the method: as §1
Test [2] concerns the target GalNAc(b1-4)GlcNAc(b1-3)GalNAc(b1-4)GlcNAc. In a few lines: as §1
The target in another test is GlcA(b1-6)Gal. The gist of the method: as §1
The target in test [3] is GlcNAc(a1-4)Gal(b1-4)GlcNAc. In a few lines: as §1
Test [4] concerns the target GlcNAc(b1-3)Gal(b1-4)GlcNAc. The gist of the method: as §1
Test [5] has as its target GlcNAc(b1-3)Gal(b1-4)GlcNAc(b1-6)[Gal(b1-3)]GalNAc. The gist of the method:
as §1

In test [6] the target is GlcNAc(b1-3)Gal(b1-4)GlcNAc(b1-6)[GlcNAc(b1-3)Gal(b1-3)]GalNAc. In a few lines: as §1
Test [7] deals with GlcNAc(b1-3)Gal(b1-4)GlcNAc(b1-6)[GlcNAc(b1-3)]Gal(b1-4)GlcNAc. The gist of the method:
as §1

Test [8] deals with Kdn(a2-3)Gal(b1-4)[Fuc(a1-3)]GlcNAc. In a few lines: as §1
Test [9] concerns the target Neu5Ac(a2-3)Gal(b1-4)GlcNAc(b1-2)Man(a1-3)[Neu5Ac(a2-3)Gal(b1-4)GlcNAc(b1-2)Man(a1-6)]Man(b1-4)GlcNAc(b1-4)GlcNAc. The gist of the method: as §1
For test [10], the target named is Neu5Ac(a2-3)Gal(b1-4)GlcNAc(b1-3)Gal(b1-3)GlcNAc. The gist of the method: as §1
Test [11] concerns the target Neu5Ac(a2-3)Gal(b1-4)GlcNAc(b1-3)Gal(b1-4)GlcNAc(b1-3)GalNAc. In a few lines: as §1
In test [12] the target is Neu5Ac(a2-3)Gal(b1-4)GlcNAc(b1-3)Gal(b1-4)GlcNAc(b1-6)[Gal(b1-3)]GalNAc. The gist of the method:
as §1

Test [13] has as its target Neu5Ac(a2-6)Gal(b1-4)GlcNAc(b1-2)Man(a1-3)Man(b1-4)GlcNAc(b1-4)GlcNAc. In a few lines: as §1
Test [14] has as its target Neu5Ac(a2-6)Gal(b1-4)GlcNAc(b1-2)Man(a1-3)[Man(a1-6)]Man(b1-4)GlcNAc(b1-4)GlcNAc. In a few lines: as §1
Test [15] concerns the target Neu5Ac(a2-6)Gal(b1-4)GlcNAc(b1-2)Man(a1-6)[Man(a1-3)]Man(b1-4)GlcNAc(b1-4)GlcNAc. The gist of the method: as §1
In test [16] the target is Neu5Ac(a2-6)Gal(b1-4)GlcNAc(b1-3)[Neu5Ac(a2-6)Gal(b1-4)GlcNAc(b1-6)]GalNAc. In a few lines: as §1
The target in test [17] is Neu5Ac(a2-6)GlcNAc(b1-4)GlcNAc(b1-4)GlcNAc. The gist of the method: as §1
Test [18] deals with Neu5Ac(a2-8)Neu5Ac(a2-3)Gal(b1-3)GalNAc(b1-4)[Neu5Ac(a2-3)]Gal(b1-4)Glc. The gist of the method: as §1
The target of test [19] is Neu5Ac(a2-8)Neu5Ac(a2-8)Neu5Ac(a2-8)Neu5Ac(a2-3)[GalNAc(b1-4)]Gal(b1-4)Glc. In a few lines:
as §1

Test [20] has as its target Neu5Gc(b2-6)Gal(b1-4)GlcNAc. The gist of the method: as §1

B1: CFEM-PPm (Pichia pastoris), F2QPV1 (protein)
chain: AVATPPACLLACAAEVVKESSDCDALNNIQCICENEGSAIHACLESTCPDGLSSTALQSFEDVCE
As for B1, the “glycan array binding signal (z-score)” value in the test with GalNAc(a1-3)GalNAc was -0.194; in [1], 0.149; in test [2], -0.226; with GlcA(b1-6)Gal it was 2.41; in [3], -0.205; in test [4], 0.308. The “glycan array binding signal (z-score)” value was 0.543 in test [5]; -0.173 in [6]; -0.353 in test [7]; 0.034 in test [8]; -0.218 in [9]; -0.197 in test [10]. The “glycan array binding signal (z-score)” value was -0.282 in [11]; 0.598 in [12]; -0.215 in test [13]; -0.253 in [14]; -0.345 in test [15]; 0.043 in test [16]. The “glycan array binding signal (z-score)” value in test [17] is -0.354; in [18], 0.442; in test [19], -0.319; in [20] it was -0.034.
